Most compounds without a hit are left out; they make up all but 3.2% or so of the library.
Rtt109 Vps75 – inhibitors of Candida albicans Rtt109/Vps75 histone acetyltransferase | purified Rtt109/Vps75, ThioGlo CoA-SH fluorescence, 4 h | Q5AAJ8 | inhibition, % at 34.9 µM | 330,000 compounds, 0.16% hits;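 active means inhibition of at least 50% in every replicate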
Target sequence (Q5AAJ8 whole entry, looked up): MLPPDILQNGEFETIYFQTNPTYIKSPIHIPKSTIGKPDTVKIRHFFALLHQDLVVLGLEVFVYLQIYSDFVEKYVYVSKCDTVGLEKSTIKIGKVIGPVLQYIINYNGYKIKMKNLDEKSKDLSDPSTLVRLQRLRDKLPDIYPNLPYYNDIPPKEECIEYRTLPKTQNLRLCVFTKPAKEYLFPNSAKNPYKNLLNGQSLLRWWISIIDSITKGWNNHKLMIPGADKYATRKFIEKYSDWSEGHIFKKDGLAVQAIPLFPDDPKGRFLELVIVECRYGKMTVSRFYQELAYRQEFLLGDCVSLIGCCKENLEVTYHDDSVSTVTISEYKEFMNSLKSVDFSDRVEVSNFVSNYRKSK
dFosB act – enhances mouse delta FosB homodimer DNA binding. P13346. purified delta FosB, TAMRA-CDK5 oligo fluorescence polarization; percent of positive-control signal above neutral wells. activation, % at 25 µM. 340,000 compounds, 0.99% hits. AID 493131;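 active means mean activation above about 17%, with every replicate also reaching it, limit read from the data, passing the limit was not always enough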
SMARCA2 activ – increases SMARCA2 function in MMTV reporter cells; 370,000 compounds, 1% hits; AID 652017; activation, % at 9.1 µM; MG213 cells, MMTV-luciferase reporter, dexamethasone, overnight; in the data active means activation above about 7.8%;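 further: 0% = vehicle wells and 100% = reference activator wells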
esBAF inh – blocks esBAF chromatin remodeling in mouse ES cells. AID 602393. reporter increase, % at 12.5 µM. 350,000 compounds, 2% hits. Bmi1-luciferase knock-in reporter, 24 h; 100% = twice the neutral-well signal; in the data active means activation above about 40%;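 further: 0% = median of the plate's neutral control wells and 100% = double that signal; a rise in the Bmi1 reporter signal indicates esBAF inhibition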
Dyrk1A ADPGlo – blocks rat Dyrk1A kinase activity; Q63470; ADP-Glo luminescence, NFATc1 peptide; inhibition, % at 12.5 µM; 310,000 compounds, 0.43% hits; in the data active means inhibition above about 50%;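 further: plate controls were vehicle with enzyme for no effect and no enzyme for full effect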
CDK5 inh – blocks human CDK5/p35 kinase activity. Recombinant CDK5/p35, ADP-Glo luminescence, 60 min. 330,000 compounds, 0.01% hits. Q00535+Q15078. AID 488839. inhibition, % at 10 µM;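 active means highest replicate inhibition of at least 50% and at least 75% of replicates reaching 50%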;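 further: plate controls were DMSO neutral control for no effect and GW8510 at 10 µM for full effect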
Active calls of the source: *; ? = inconclusive; . = no result given.

SMILES | Rtt109 Vps75 | dFosB act | SMARCA2 activ | esBAF inh | Dyrk1A ADPGlo | CDK5 inh
Cn1ncc([N+](=O)[O-])c1C(=O)Nc1ccc(Cl)cc1 | 2 | 9 | -4 | 5 | 7 | 0
COc1ccc(/C=C/c2ccncc2)c2ccccc12 | 0 | -10 | . | -5 | 6 | -1
CCOc1ccccc1Cn1c(=O)sc2ccccc21 | 16 | -10 | -4 | . | 5 | 1
O=C(C[C@H]1CC[C@H](NC(=O)C2CC2)[C@H](CO)O1)NCc1ccccc1Cl | . | . | . | 2 | . | .
OC1CCC(Nc2ccn3nc(-c4cccc(Cl)c4)cc3n2)CC1 (stereo unspecified) | . | . | 1 | ? | . | .
Cc1cccc(OCc2nc3ccccc3c(=O)n2N)c1 | -11 | -8 | 0 | 59* | 1 | 0
COc1ccc(OC)c(Nc2nc(-c3cccs3)cs2)c1 | -3 | -4 | 3 | 8 | 2 | 2
CCN(CC)c1ccc(/C=N/Nc2nc3ccccc3[nH]2)c(O)c1 | -11 | 32* | 0 | -14 | 5 | 0
O=C(Cn1nc(-c2ccccc2)c2ccccc2c1=O)Nc1ccccn1 | 9 | 3 | 2 | 48* | 6 | 0
O=C(Nc1ccccc1)Nc1cccc(Cl)c1 | 1 | 1 | -2 | 52* | 12 | -1
Nc1nc(SCC(=O)Nc2ccccc2)[nH]c(=O)c1-c1ccccc1 | 9 | 2 | 6 | 17 | 0 | 1
COc1ccc(-c2cn(CC[C@@H]3CC[C@@H](N)[C@H](CO)O3)nn2)cc1 | . | . | . | 30 | . | .
c1csc(-c2nc3ccccc3s2)c1 | 6 | -6 | 0 | 47* | -9 | 1
CCCNC(=O)[C@@H]1[C@@H](CO)[C@@H]2Cn3c(ccc(-c4cccc(F)c4)c3=O)[C@H]1N2C(=O)CC | . | . | . | 7 | . | .
Cc1ccc(Cc2cnc(N3C(=N)SC(c4ccccc4)C3=O)s2)cc1 (stereo unspecified) | 3 | 3 | -2 | 53* | 1 | 0
O=C(C[C@@H]1C=C[C@@H](NS(=O)(=O)c2ccc(F)cc2)[C@H](CO)O1)NCCN1CCCCC1 | . | . | . | 1 | . | .
Cc1ccc(-c2nc3ncccc3o2)cc1NC(=S)NC(=O)c1ccco1 | -6 | -20 | 0 | . | 0 | 1
CC(C)(C)C(=O)N1CCN(CCN2C(=O)c3cccc4cccc(c34)C2=O)CC1 | -3 | 0 | 0 | -8 | . | 1
COCC(=O)Nc1ccc2c(c1)C(=O)N(C)C[C@H](OC)[C@@H](C)CN(C(=O)Cc1cccnc1)[C@H](C)CO2 | . | . | . | -1 | . | .
Oc1cc(NCc2cccnc2)ccc1-c1nc2ccccc2o1 | -16 | -6 | 3 | 78* | 0 | 1
O=C(COc1ccccc1)Nc1nnc(C23CC4CC(CC(C4)C2)C3)s1 | 7 | ? | 0 | 48* | -1 | 1
O=C(Nc1ccc2c(c1)OCCO2)C1CCCN(S(=O)(=O)c2cccs2)C1 (stereo unspecified) | 4 | -16 | . | 48* | 0 | -1
O=C(Nc1nc2ccsc2c(=O)s1)C1CCC1 | 1 | -5 | 2 | . | 13 | 0
C[C@H](CO)N1C[C@H](C)[C@@H](CN(C)Cc2cccc(F)c2)Oc2ncc(C#CC(C)(C)O)cc2C1=O | . | . | . | -6 | . | .
C[C@H](CO)N1C[C@H](C)[C@H](CN(C)C(=O)C2CCC2)Oc2ncc(C#Cc3cccc(F)c3)cc2C1=O | . | . | . | 0 | . | .
OC(c1ccccc1)c1nc(-c2cc3ccccc3o2)cs1 (stereo unspecified) | . | . | 4 | 47* | . | .
O=C(C[C@H]1C[C@H]2c3cc(NC(=O)NC4CCCC4)ccc3O[C@H]2[C@@H](CO)O1)NCc1ccccc1 | . | . | . | -1 | . | .
COc1ccc2cc(C(=O)c3ccccc3)c(=O)oc2c1 | 6 | -4 | 3 | 66* | 4 | 1
C/C(=N\OC(=O)NC(C)C)c1sc(-c2ccccc2)nc1C | 3 | -15 | 5 | 63* | 5 | -1

High-throughput results: PubChem BioAssay, several laboratories
